The results in this text go back to the OligoGym collection.
Note: reference of the scale not given here.

The target in one assay is ARPC4. Nature of the assay: pooled miR-30 sensor sort-seq; sequence = guide strand. As to conditions: shRNA.
Regarding TGTAACAGGAGCTCTTTGCTAC, the sensor-assay potency score (higher = more potent) is -0.241.

Regarding TGTTTGTACATCTGCTCTGTGT, the sensor-assay potency score (higher = more potent) is -0.895.

TTCACAGCAATGCTGACCCGGA: the sensor-assay potency score (higher = more potent) was -0.48.

TGTGTTTGTACATCTGCTCTGT registered a sensor-assay potency score (higher = more potent) of 0.568.

As for TTTTCCTTCTCATTCCTGCTGA, the sensor-assay potency score (higher = more potent) is 0.452.

The sequence TTGTGTTTGTACATCTGCTCTG gave a sensor-assay potency score (higher = more potent) of 0.407.

TTTCACAGCAATGCTGACCCGG: the sensor-assay potency score (higher = more potent) is -0.244.

The sequence AAATCTTCTCGATCTCATCAGC came in with a sensor-assay potency score (higher = more potent) of -0.856.

Sequence TGTCGTTCCACAACCTGGGAGG registered a sensor-assay potency score (higher = more potent) of -0.878.

TTCATCTCACTGATCTCCTTGT showed a sensor-assay potency score (higher = more potent) of 0.358.

On to TTGACTGACAGCTTCATCTCAC, for which the sensor-assay potency score (higher = more potent) came to 0.494.

The next assay addresses ASB15. Described as above. As to conditions: shRNA.
Consider TTAGCTGAATATCATAACTTGT, for which the sensor-assay potency score (higher = more potent) is -0.69.

Sequence TGTATCTTTGAATAGCTGGTGG displayed a sensor-assay potency score (higher = more potent) of -0.176.

In turn, TTTTTCATCAGCTTCATCCATT came in with a sensor-assay potency score (higher = more potent) of -0.484.

On to TTTCACAGCAATCAGAAGGGGG, for which the sensor-assay potency score (higher = more potent) was -0.119.

TTTATATTTTACATACTCCTGG yielded a sensor-assay potency score (higher = more potent) of -0.0391.

Take TTTATTACACAAGATGTCCATC: the sensor-assay potency score (higher = more potent) was -0.601.

Turning to TTACACAAGATGTCCATCCTGG, the sensor-assay potency score (higher = more potent) turned out to be 0.839.

As for TATCTTTGAATAGCTGGTGGTA, the sensor-assay potency score (higher = more potent) is -0.545.

In the case of TATGTATCTTTGAATAGCTGGT, the sensor-assay potency score (higher = more potent) is -0.171.

The next assay addresses ASCC1. Described as above. As to conditions: shRNA.
As for TAGAAGTTCTCAAACAACTTTA, the sensor-assay potency score (higher = more potent) is -0.0661.

In turn, TCCATTTCTATTTTCTTCCTAG had a sensor-assay potency score (higher = more potent) of -0.685.

TCTCTTTCCAACTATATGCTTA yielded a sensor-assay potency score (higher = more potent) of -0.403.

For AATTACACCATTTCGATGCTGG, the sensor-assay potency score (higher = more potent) was 0.516.

With TAGACCGGAATCCTTGTGGGGT, the sensor-assay potency score (higher = more potent) is -0.676.

TTGGACTGGATTCTTCCTGTAA came in with a sensor-assay potency score (higher = more potent) of -0.381.

TAGCATCTCACATGTCTGCTGG yielded a sensor-assay potency score (higher = more potent) of 0.184.

Consider TATGCTTATAGAGCAAGCTGGG, for which the sensor-assay potency score (higher = more potent) is -1.

Sequence TCTTGGACTGGATTCTTCCTGT displayed a sensor-assay potency score (higher = more potent) of 0.362.

With TTTCACACTATTCCACTCTTTC, the sensor-assay potency score (higher = more potent) is -0.561.

The sequence TCAACTAATTCTTGTAGCCTGT yielded a sensor-assay potency score (higher = more potent) of -0.154.

On to TTCTTCATGTTGATAGGTCTGT, for which the sensor-assay potency score (higher = more potent) was 1.07.

For another assay, the target named is ASCL1. Described as above. As to conditions: shRNA.
TTCACTGTAAACCAATGTCTAC returned a sensor-assay potency score (higher = more potent) of -1.2.

TTGGGCGCTGACTTGTGACCGC: the sensor-assay potency score (higher = more potent) was -0.646.

In the case of TTGAACAGTATTTAATAACATC, the sensor-assay potency score (higher = more potent) is -1.14.

Consider TGTCGCTTGACTTGCTTGGGCG, for which the sensor-assay potency score (higher = more potent) is -1.29.

Consider TTACTCATCTTCTTGTTGGCCG, for which the sensor-assay potency score (higher = more potent) worked out at 0.746.

Regarding TTTGAGTTTGGACAGTAGCTGC, the sensor-assay potency score (higher = more potent) is -0.582.

Regarding TACTCATCTTCTTGTTGGCCGC, the sensor-assay potency score (higher = more potent) was -0.58.

Sequence TTGCTTGGGCGCTGACTTGTGA registered a sensor-assay potency score (higher = more potent) of -0.493.
